Our source for the cell proliferation values is the supplement of paper PMC9337992.

± gives the standard deviation of the averaged measurements.

The subject of this test is MDAMB468. As to the kind of experiment: cell proliferation (confluence) relative to DMSO control; higher = less growth inhibition. The following applies: 5 uM; 6 d. As to the method: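 Epigenetic chemical probe screen: 15 TNBC cell lines, 500 cells per well in 384-well plates, treated with 5 uM of each of 36 SGC probes for 6 d. Confluency was imaged by IncuCyte ZOOM and normalised to DMSO control wells. Four replicate wells per compound.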
For `O=C(O)CNC(=O)c1c(O)c2ccccc2n(Cc2ccccc2)c1=O`, the cell proliferation was determined as 77.3 ± 4.1%. Turning to `COc1cc(C(=O)N2CC[C@@H](O)[C@@H](N)C2)cc2nc(-c3cc4ccccc4n3CC3CC3)n(C)c12`, the cell proliferation stood at 45.6 ± 5%. For `c1ccc([C@@H]2C[C@H]2NC2CCNCC2)cc1` the value was 79 ± 12%.
